Screens: PubChem, National Center for Advancing Translational Sciences (NCATS)
Shown are actives, neighbours in structure and some others; about 4.3% of the full set was active somewhere.
Giardia killer = Small Molecules that selectively kill Giardia lamblia: qHTS; Giardia lamblia trophozoite viability; activity change, % at 7.66 µM, hits read low; 0.15% of 340,000 active; AID 540267, 2011; in the data active = activity change below about -80%; inconclusive = between about -30% and that limit;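 note: parasites exposed to compound for two days anaerobically before the ATP read; % is set by controls: 0 for no effect and ±100 for the full control effect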
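Trophozoites 100 cells/well + cpd; 48 hrs, 37 deg C, anaerobic. ATPLite 1-Step added, 15-30 min RT, luminescence read (ATP-based viability).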
uPA generation = qHTS for Inhibitors of Cell Surface uPA Generation; 0.31% of 330,000 active; Potency, µM (doses to about 38.3 µM), for the others: top-dose activity change, negative = inhibition, actives largely listed as inhibitors; cell surface uPA generation assay, qHTS; active = well fitted inhibition curve with a large enough effect; inconclusive = small, poorly fitted or top-dose-only effect; inactive = no such curve, though single readings can be large or run the other way; tested in mouse RAW 264.7 cells; note: potency is the fitted concentration of half-maximal effect; % is set by controls: 0 for no effect and ±100 for the full control effect; nearly all actives have a fitted effect of over 55% in size
MCF10A rereplic = A quantitative high throughput screen for small molecules that induce DNA re-replication in MCF 10a normal breast cells; MCF 10A DNA re-replication, Hoechst nuclear intensity, 48 h; Potency, µM (highest dose often 46.1 µM), for the others: at the highest dose activity, positive = re-replication, usual class: activators; 2.9% of 350,000 active; note: potency is the fitted concentration of half-maximal effect; % of control where 0% means no effect; nearly all actives have a fitted effect of over 50% in size
SW480 rerep = A quantitative high throughput screen for small molecules that induce DNA re-replication in SW480 colon adenocarcinoma cells. Potency, µM (highest dose often 46.1 µM), inactives show at the highest dose re-replication activation, most hits filed as activators. SW480 DNA re-replication, Hoechst DNA content imaging, 48 h. 1.8% of 340,000 active. AID 624297, 2012; note: potency is the fitted concentration of half-maximal effect; % of control where 0% means no effect; nearly all actives have a fitted effect of over 55% in size
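Hoechst fluorescence of nuclei (405 nm excitation, 500-530 nm emission) measured by plate-scanning imager after 48 hr compound exposure at 37 C; re-replication scored as increased number of nuclei with elevated intensity.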
* marks the source's active call; other numbers are inactive results; ? = inconclusive; . = no result shown; ! = repeats disagree; [ ] = dose if it differs, or a comment. Unless noted, calls come from the whole dose curve; as a rule, active = well fitted activation curve with a large enough effect; inconclusive = small, poorly fitted or top-dose-only effect; inactive = no such curve, though single readings can be large or run the other way.

SMILES | Giardia killer | uPA generation | MCF10A rereplic | SW480 rerep
O=C1CN(C(=O)c2ccccc2F)c2ccccc2N1 | 20 | 14% | -12% | -23%
O=C(/C=C/c1ccc2c(c1)OCO2)NCCSCc1ccc(Cl)cc1 | 0 | 4% | ? | -4%
Cc1cc(C)c(C)c(S(=O)(=O)NCCCN2CCCC2=O)c1C | -2 | 8% | -3% | -2%
O=C(CN1C(=O)NC2(CCCC2)C1=O)Nc1cc(C(F)(F)F)ccc1N1CCCCC1 | 3 | -3% | 22% | ?
Cc1ccc(S(=O)(=O)c2cc3ccc(O)cc3oc2=O)cc1C | 1 | -12% | 2.3µM* | 2.3µM*
COc1ccc(CNC(=O)C2CC(c3cccc(OC)c3)=NO2)cc1 (stereo unspecified) | -11 | . | 2.8µM* | 0%
CN(Cc1cc(Cl)cc(Cl)c1)CC(C(=O)c1ccccc1)c1ccccc1 (stereo unspecified) | 2 | -10% | 16µM* | 13µM*
CCN(CC)c1ccc(C=C2C(=O)OC(c3ccccc3)OC2=O)cc1 (stereo unspecified) | 5 | -3% | 2% | 5%
Clc1ncnc2scc(-c3ccccc3)c12 | 1 | -16% | 0% | 1%
CCCC/C(O)=C1\C(=O)CC(C)(C)CC1=Nc1ccccc1OC | 2 | . | ? | 9%
CC(=O)Nc1cccc(NC(=O)COc2ccc3c(c2)OCO3)c1 | -7 | -3% | 2% | -5%
COc1ccc(NC(=O)c2c(Cl)n(C)c3ccccc23)cc1 | 0 | -21% | 16µM* | ?
Cc1cc(C)c(S(=O)(=O)N2CCN(C(=O)c3ccc(-n4nc(C)c(Cl)c4C)cc3)CC2)c(C)c1 | -3 | -22% | 6% | -11%
O=[N+]([O-])c1ccc(O)c2ncccc12 | -12 | ? | 15µM*! | 7.3µM*
Cc1cnc(NC(=O)Nc2ccc(Cl)cc2)s1 | 2 | 2.2µM* | ? | -11%
CC(C)(C)c1ccc(/C=N/NC(=S)NC2CCCCC2)cc1 | -2 | -2% | 16µM* | ?
CCOC(=O)c1c(NC(=O)c2ccc(Cl)s2)sc(C)c1C | -17 | 9% | ? | ?
Cc1ccnc(NC(=O)CCCOc2cc(=O)n(C)c3ccccc23)c1 | 10 | -14% | 15µM* | 7.3µM*
CCOC(=O)COc1cccc2c(=O)n(CC(=O)NCc3ccc(F)cc3)ccc12 | -4 | 0.056µM* | ? | ?
S=C1NC=NC2N=CNC12 (stereo unspecified) | . | . | 17% | ?
O=C(c1ccco1)N1CCN(C(=O)c2cc(-c3ccccc3)nc3ccccc23)CC1 | -2 | -1% | 8% | 3%
Nc1c(C(=O)c2ccc(Br)cc2)oc2ccccc12 | 1 | -1% | ? | 17%
COc1cc2c(cc1OC)C(=O)CCC2 | -2 | -1% | 0% | -1%
CC(C)CCN1C(=O)c2ccc(C(=O)Nc3ccc(Br)cc3C(=O)O)cc2C1=O | -4 | 15% | ? | -7%
CC(C)n1c(C(=O)OCC(=O)NCc2ccc3c(c2)OCO3)cc2occc21 | -6 | -2% | 2% | 16%
SMILES | Giardia killer | uPA generation | MCF10A rereplic | SW480 rerep
CCOc1cc2c3c(c1)C1(OCCO1)C(=O)N3C(C)(C)CC2C (stereo unspecified) | -7 | 3% | 13% | -6%
COC(=O)Nc1ccc(S(=O)(=O)N2CCCc3ccccc32)cc1 | -1 | . | 8.2µM* | 1.6µM*
O=C(COC(=O)c1cccc(S(=O)(=O)N2CCCC2)c1)Nc1ccccc1C(F)(F)F | -1 | -1% | 6% | 4.6µM*
Cc1cccc(Cn2c(=O)n(CCCC(=O)NCc3ccco3)c(=O)c3ccccc32)c1 | 26 | -8% | ? | 21µM*
Cc1oc(-c2ccc(-c3ccccc3)cc2)nc1CN(C)C1CCOC1 (stereo unspecified) | 9 | -2% | ? | 16µM*
Cc1cc(C(=O)OCC(=O)NC2(C#N)CCCCC2)c(C)o1 | -21 | 2% | 5% | -39%
CC(=O)N(CCC(Cc1ccccc1)c1ccc2c(c1)OCO2)Cc1ccc(Cl)cc1 (stereo unspecified) | 8 | 0% | 16µM* | ?
Cc1ccc(Cn2ccsc2=NC(=O)CCl)cc1 | -15 | 2µM* | ? | 95%[1.84 µM]
COC(=O)c1cnn(-c2nc(OC)cc(OC)n2)c1C | 18 | -5% | -2% | -14%
